# According to PubChem BioAssay AID1209 (Sanford-Burnham Center for Chemical Genomics, 2008):
# Screen size: about 190,000 compounds; about 810 (0.43%) were called active. Only a selection was taken, and actives are over-represented in it overall. Values without a mark were called inactive. No stated cut-off is given here; in the data, active means inhibition above about 50%; inactive means the rest.
# Target: Mannose-6-phosphate isomerase (Homo sapiens) (UniProt P34949)
# Assay: inhibitors of human PMI, primary screen, biochemical, fluorescence intensity, coupled assay (AID 1209);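 further: plate controls were DMSO vehicle for no effect and wells lacking substrate for full effect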
# Details: purified PMI enzyme, at 20 µM, active compounds read high
# Mannose-6-phosphate isomerase (Homo sapiens), sequence (P34949 whole entry, looked up): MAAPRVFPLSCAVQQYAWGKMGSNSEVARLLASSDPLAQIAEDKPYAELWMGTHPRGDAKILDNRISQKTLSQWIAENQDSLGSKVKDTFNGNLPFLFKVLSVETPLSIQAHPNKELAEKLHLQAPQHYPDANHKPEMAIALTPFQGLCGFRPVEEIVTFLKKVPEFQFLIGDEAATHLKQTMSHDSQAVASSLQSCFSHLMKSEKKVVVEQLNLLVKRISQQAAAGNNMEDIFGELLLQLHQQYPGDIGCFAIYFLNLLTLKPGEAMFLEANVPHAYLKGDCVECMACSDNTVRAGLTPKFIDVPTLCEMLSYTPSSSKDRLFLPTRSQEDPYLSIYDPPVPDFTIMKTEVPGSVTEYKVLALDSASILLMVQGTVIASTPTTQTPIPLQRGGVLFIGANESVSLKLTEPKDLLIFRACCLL
row,Structure (SMILES),inhibition
1,O=C(Nc1ccccc1)c1sccc1Oc1ccc([N+](=O)[O-])cc1F,-6%
2,CCc1cc2c(C)cc(C)cc2nc1SCC(=O)Nc1cc(C)on1,2.3%
3,Cc1cc(C)n2nc[n+](C)c2n1,72.6% (active)
4,N#CC(c1cccc(Cl)c1)c1ncc(C(F)(F)F)cc1Cl (configuration not stated),9.9%
5,CC(C)NS(=O)(=O)c1ccc(OCC(=O)NC(C)c2ccccc2)cc1 (configuration not stated),2.2%
6,Cc1ccc(N2C(=O)NC(C(F)(F)F)(C(F)(F)F)C3=C2CC(C)(C)CC3=O)cc1,2.1%
7,COc1ccc(NC(=O)c2c(F)cccc2F)cc1S(=O)(=O)Nc1ccc(Br)cc1,19.4%
8,COCCN=c1scc(-c2ccco2)n1/N=C/c1ccc(O)c(O)c1O,69.7% (active)
9,CCOCC(=O)Nc1nc2ccc(C)cc2s1,110% (active)
10,Fc1ccc(NC(=S)Nc2nccs2)cc1,2.2%
11,Cc1occc1C(=O)NNC(=O)C1CCCCC1,20.4%
12,Cc1cc2nc3c(=O)n(C4CCCCC4)c(=O)[nH]c3nc2cc1N,51.7% (active)
13,CN(C)c1cccc(C(=O)NCC2CCCO2)c1 (configuration not stated),9.2%
14,CCn1c(N)c(C(=O)NC)sc1=S,67.3% (active)
15,CCOC(=O)c1c(CN2CCC(C)CC2)oc2ccc(OC)cc12,-3.3%
16,CCOc1ccc(CNc2ccc(CNc3ncn[nH]3)cc2)cc1,9.7%
17,COc1ccc(NC(=S)NCC2CCN(c3ccc(OC)cc3)C2)cc1 (configuration not stated),49.3%
18,COCCNC(=O)C(c1cccs1)N(C(=O)Cn1nnc2ccccc21)c1cccc(C)c1 (configuration not stated),5.9%
19,CCNC(=S)N(Cc1ccco1)Cc1cc2cc3c(cc2[nH]c1=O)OCCO3,17.8%
20,COc1ccc(N2C(=O)CCC(C(=O)NCCN3CCOCC3)C2c2ccc(OC)c(OC)c2)cc1 (configuration not stated),17.2%
21,COC(=O)C1=C(N)Oc2cc(C)n(C)c(=O)c2C1c1ccc(Cl)cc1 (configuration not stated),1.3%
22,Cc1cc(N2CCOCC2)ccc1/C=C1/SC(=O)NC1=O,-13.8%

row,Structure (SMILES),inhibition
1,CCOC(=O)Cc1csc(NC(=O)NC2(C(F)(F)F)Oc3cc(Cl)c(Cl)cc3O2)n1,57.5% (active)
2,CCOC(=O)/C(C)=C1\NC(C)(C)Cc2ccccc21,94.7% (active)
3,OC(COCC1COc2ccccc2O1)CN1CCN(c2ccccc2)CC1 (configuration not stated),1.8%
4,O=C(CS(=O)(=O)c1cn(Cc2cccc(F)c2)c2ccccc12)N1CCOCC1,5.3%
5,O=C(/C=C/c1ccc(Br)cc1)c1ccc(NC2=NCCCS2)cc1,1.6%
6,O=C(CCN1CCOCC1)c1ccc(Cl)cc1,25.9%
7,COc1cc(-c2nnc(-c3cc(OC)c(OC)c(OC)c3)o2)cc(OC)c1OC,7.6%
8,CCOC(=O)c1c(NC(=O)CCl)sc(C(=O)N(CC)CC)c1C,-11.1%
9,Cc1ccc(S(=O)(=O)O/N=C2\CCCc3ccccc32)cc1,9.6%
10,CCNC(=O)c1sc(=S)n(CC)c1N,6.5%
11,Cc1nc(SCC(=O)c2ccccc2)n[nH]1,65.9% (active)
12,Cn1cnnc1SCC(=O)Nc1ccccc1F,-2%
13,CCOC(=O)c1nn(-c2ccc(OC)cc2)c(=O)c2c(N)scc12,46.8%
14,O=c1[nH]c(-c2ccc(F)cc2)nc2c1sc(=S)n2-c1ccccc1,-0.9%
15,CCOC(=O)NC1(NCC(C)C)Oc2ccccc2O1,42.4%
16,Cc1ncc2c(c1OC(=O)c1ccc([N+](=O)[O-])cc1)COC(C)(C)OC2,-1.9%
17,CCOC(=O)N1CCN(C(c2cccnc2)c2ccc3cccnc3c2O)CC1 (configuration not stated),60.4% (active)
18,Cc1nn(Cc2cccc(C(=O)N3N=C(C(F)F)CC3(O)C(F)F)c2)c(C)c1[N+](=O)[O-] (configuration not stated),-1.8%
19,O=C(NC1CCCCCC1)C(=S)N1CCCC1,4.7%
20,CCOc1cc(CNc2ccc(N3CCCC3)cc2)cc(Cl)c1OC,83% (active)
21,CN(/N=C/c1ccco1)C1=NS(=O)(=O)c2ccccc21,10.9%
22,CC1=C(C(=O)Nc2ccccc2C)C2(CCCCC2)C(C(N)=O)C(=S)N1 (configuration not stated),-53.8%

row,Structure (SMILES),inhibition
1,Cc1[nH]nc2c1C(c1ccco1)C(C#N)=C(N)O2 (configuration not stated),-18%
2,CCN(CC)S(=O)(=O)c1ccc(NC(=O)COC(=O)CNS(=O)(=O)/C=C/c2ccccc2)cc1,5.2%
3,Fc1ccc(C2c3cccn3CCN2C(=S)Nc2cccc(Br)c2)cc1 (configuration not stated),5.7%
4,COc1ccc(OC)c(N=C2C(=O)Nc3ccccc32)c1,16.4%
5,O=C(CN1C(=O)c2ccccc2S1(=O)=O)Nc1ccc(S(=O)(=O)N2CCCCCC2)cc1,18.7%
6,CC(Oc1ccccc1)C(=O)N1CCN=C1SCc1ccccc1 (configuration not stated),-6.4%
7,S=C(NCC1CCCO1)Nc1cccc(Cl)c1 (configuration not stated),-4.4%
8,Oc1c(Cl)cc(Cl)c2cccnc12,21.3%
9,C=CC[n+]1ccc(/C=C2\C=Cc3cc(C)ccc3N2CC)c2ccccc21,64.5% (active)
10,COc1ccc(C(O)Cc2nc3ccccc3n2C)cc1OC (configuration not stated),-8.6%
11,S=c1[nH]nc(C2COc3ccccc3O2)o1 (configuration not stated),-16.3%
12,CC(C)OC(=O)c1cccc(C(=O)O)n1,21.8%
13,C/C(=C\C(=O)O)C(=O)Nc1nccs1,-3.3%
14,CCc1ccc(S(=O)(=O)/N=C2\C=CC(=O)c3ccccc32)cc1,6.9%
15,O=C(NCc1ccncc1)Nc1cc(Cl)ccc1Cl,8.5%
16,Cc1ccc2nc(-c3cccnc3SCC(=O)N3c4ccccc4CC3C)[nH]c2c1 (configuration not stated),9.6%
17,CCOC(=O)c1cnc2ccc(C)cc2c1NCCO,-0.9%
18,COc1ccc(-c2nc(-c3ccccc3)c(-c3cc([N+](=O)[O-])ccc3C)[nH]2)cc1O,22.5%
19,COc1ccc(C(=O)Nc2ccc(CN3CCCCC3)cc2)cc1,3%
20,O=C(Cn1cc(C(F)(F)F)ccc1=O)N/N=C/c1ccc(F)cc1,-3.8%
21,O=C(Cc1ccccc1)Nc1ccccc1C(=O)O,-3%
22,COCCCNC(=S)N/N=C/c1ccc(N(C)C)cc1,1%

row,Structure (SMILES),inhibition
1,Cc1c(Br)cc(C(=O)OC2CCN(C)CC2)c(C)c1C,-1.2%
2,COc1ccc(N=c2sc3ccccc3n2C)cc1,5.6%
3,Oc1ccc(/C=N/Nc2nc(N3CCCC3)nc(N3CCCC3)n2)cc1O,57.6% (active)
4,COc1ccccc1NS(=O)(=O)c1ccc2oc(SCc3ccc(C#N)cc3)nc2c1,23.3%
5,O=C(COc1ccc(Cl)cc1)NCC(=O)N/N=C/c1cccs1,2.8%
6,CC1(C)Oc2cc(N)c([N+](=O)[O-])cc2O1,17.5%
7,Cc1ccsc1/C=C/c1ccc2cccc(O)c2n1,-6.3%
8,C#CCOCCOCCOCCNc1nc(N2CCN(C(=O)C([C@@H](C)CC)n3cc(C(N)Cc4ccc(O)cc4)nn3)CC2)nc(N2CCN(C(=O)[C@H](CCC(=O)O)n3cc(C(N)CC(C)C)nn3)CC2)n1 (some centres not stated),-18.6%
9,O=C(O)CCC(=O)N1CCN(c2ccc(C(=O)c3ccc(F)cc3)cc2)CC1,2.5%
10,O=C(NNC(=O)c1sccc1-n1cccc1)c1ccc(F)cc1,0.7%
11,Cc1cc([N+](=O)[O-])nn1CCCC(=O)Nc1sc2c(c1C(N)=O)CCCC2,53% (active)
12,COc1cc2c(cc1OC)C1=C(C#N)CN(CC(=O)O)CN1CC2,70.5% (active)
13,Cc1nn(-c2ccccn2)c2c1C(=O)C(Br)CC2 (configuration not stated),72% (active)
14,O=C(C1CCCN(CCCc2ccccc2)C1)N1CCCCCC1 (configuration not stated),-9.9%
15,O=C(NCc1ccccc1)C(c1cccs1)N(C(=O)c1csnn1)C1CC1 (configuration not stated),4.8%
16,O=C(CSc1nnc(-c2ccc(OC(F)F)cc2)o1)N1CCOCC1,-4.5%
17,COc1ccc(-n2c(CN3CCC(C)CC3)nc3ccc([N+](=O)[O-])cc3c2=O)c(OC)c1,2.1%
18,Cc1ccc(Nc2nnns2)cc1,57.4% (active)
19,O=c1/c(=C/c2ccccn2)sc2nc3ccccc3n12,-21.7%
20,CCOC(=O)c1cnc2ccccc2c1NCCO,-1.9%
21,Cc1[nH]c(=S)[nH]c(=O)c1CCCO,12.6%
